# According to the supplement of paper PMC10849652:
# About 7,900 targets were measured; listed, in parts, are those with a hit and a random draw of the rest. About 0.6% of all pairs of compound and target were hits. Unmarked numbers belong to inactive results.
# Tests used:
# Assay in all cases: log2 fold change, soluble protein after heating vs DMSO (PISA); higher = thermal stabilisation; K562 cells, 10 uM, 30 min; active = over 0.2 and 3.5 SD of the protein, either way, in both replicates (recomputed)
# [1] = compound: CC1=C(C=C(C=C1)NC(=O)C2=CC(=CC=C2)C(C)(C)C#N)NC3=CC4=C(C=C3)N=CN(C4=O)C
# Method in brief: (§1)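 K562 cells (2×10^6 cells/mL) were treated with 10 μM compound for 30 min, and aliquots were heated for 3 min over 48°C-58°C. Pooled aliquots were extracted in PBS with 0.5% NP-40 at 4°C, and the supernatant after 21,000xg for 90 min was measured by TMTpro 16plex LC-MS/MS with channel sums equalised. Reported thermal stability, relative to control samples and from duplicates, is a log2 fold change.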
# [2] = compound: CC1=C(C=C(C=C1)NC(=O)C2=CC(=CC=C2)N(C)C)NC(=O)C3=CC=C(C=C3)O
# Method in brief: as §1
# [3] = compound: CC1=CC=C(C=C1)SC2=C3C=C(SC3=CN=C2)C(=O)N
# Method in brief: as §1
# [4] = compound: CC1=NC(=CC=C1)C2=C(N=C(N2)C(C)(C)C)C3=CC4=NC=CN=C4C=C3
# Method in brief: as §1
# Nexturastat A = compound: CCCCN(Cc1ccc(C(=O)NO)cc1)C(=O)Nc1ccccc1 [Nexturastat A]
# Method in brief: as §1
# vemurafenib = compound: CCCS(=O)(=O)Nc1ccc(F)c(C(=O)c2c[nH]c3ncc(-c4ccc(Cl)cc4)cc23)c1F [vemurafenib]
# Method in brief: as §1
# [5] = compound: CCCS(=O)(=O)Nc1ccc(F)c(C(=O)c2c[nH]c3ncc(Cl)cc23)c1F
# Method in brief: as §1
# [6] = compound: CCCc1cc(C)[nH]c(=O)c1CNC(=O)c1cc(-c2ccnc(N3CCN(C)CC3)c2)cc2c1cnn2C(C)C
# Method in brief: as §1
# givinostat = compound: CCN(CC)Cc1ccc2cc(COC(=O)Nc3ccc(C(=O)NO)cc3)ccc2c1 [givinostat]
# Method in brief: as §1
# barasertib = compound: CCN(CCCOc1ccc2c(Nc3cc(CC(=O)Nc4cccc(F)c4)[nH]n3)ncnc2c1)CCOP(=O)(O)O [barasertib]
# Method in brief: as §1
# [7] = compound: CC[C@@H]1C(=O)N(C)c2cnc(Nc3ccc(C(=O)NC4CCN(C)CC4)cc3OC)nc2N1C1CCCC1
# Method in brief: as §1
# volasertib = compound: CC[C@@H]1C(=O)N(C)c2cnc(Nc3ccc(C(=O)N[C@H]4CC[C@H](N5CCN(CC6CC6)CC5)CC4)cc3OC)nc2N1C(C)C [volasertib]
# Method in brief: as §1
# [8] = compound: CC[C@H](C)N1C=C(C2=C(C=C(C=C21)C3=CN=C(C=C3)N4CCNCC4)C(=O)NCC5=C(C=C(NC5=O)C)C)C
# Method in brief: as §1
# epoxomicin = compound: CC[C@H](C)[C@@H](C(=O)N[C@@H]([C@@H](C)O)C(=O)N[C@@H](CC(C)C)C(=O)[C@]1(CO1)C)NC(=O)[C@H]([C@@H](C)CC)N(C)C(=O)C [epoxomicin]
# Method in brief: as §1
# [9] = compound: CCn1c(C(=O)N(C2CC2)C2CC2)cc2c3c(ncn3C)c(Nc3cc(C)n(C)n3)nc21
# Method in brief: as §1
# [10] = compound: CCn1cc(-c2ccnc3[nH]c(-c4cccc(CN(C)C)c4)cc23)c(-c2ccc(NC(=O)N(C)C)cc2)n1
# Method in brief: as §1
# [11] = compound: CN(C)CC(=O)Nc1ccc2[nH]c(=O)c3ccccc3c2c1
# Method in brief: as §1
# rosiglitazone = compound: CN(CCOC1=CC=C(C=C1)C[C@H]2C(=O)NC(=O)S2)C3=CC=CC=N3 (racemic) [rosiglitazone]
# Method in brief: as §1
# [12] = compound: CN1C2=C(C3=C1C(=O)N(N=C3)CC4=CC(=CC=C4)N)SC(=C2)S(=O)C
# Method in brief: as §1
# [13] = compound: CN1CCC(CNc2ccc3ncc(-c4cccc(OC(F)(F)F)c4)n3n2)CC1
# Method in brief: as §1
# Chain of UniProt P19784 (P19784 whole entry, looked up): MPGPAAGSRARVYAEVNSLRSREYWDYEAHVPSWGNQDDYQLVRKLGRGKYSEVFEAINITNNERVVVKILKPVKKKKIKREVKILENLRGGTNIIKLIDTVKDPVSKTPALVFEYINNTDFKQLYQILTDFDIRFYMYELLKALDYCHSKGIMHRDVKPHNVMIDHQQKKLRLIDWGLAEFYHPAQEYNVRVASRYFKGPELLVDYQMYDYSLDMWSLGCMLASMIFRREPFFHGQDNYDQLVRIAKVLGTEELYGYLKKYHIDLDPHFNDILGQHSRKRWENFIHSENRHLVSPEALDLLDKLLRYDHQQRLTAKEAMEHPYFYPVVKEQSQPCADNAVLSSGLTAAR
# Chain of UniProt P00915 (P00915 whole entry, looked up): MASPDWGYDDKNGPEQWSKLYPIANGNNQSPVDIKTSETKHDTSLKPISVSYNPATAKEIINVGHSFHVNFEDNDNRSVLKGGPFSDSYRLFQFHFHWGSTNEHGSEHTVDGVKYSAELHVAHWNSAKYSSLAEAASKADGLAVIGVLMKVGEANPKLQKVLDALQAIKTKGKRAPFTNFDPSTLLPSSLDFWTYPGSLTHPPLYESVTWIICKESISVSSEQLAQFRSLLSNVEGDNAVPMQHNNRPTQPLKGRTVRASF
# Chain of UniProt Q9NPF2 (Q9NPF2 whole entry, looked up): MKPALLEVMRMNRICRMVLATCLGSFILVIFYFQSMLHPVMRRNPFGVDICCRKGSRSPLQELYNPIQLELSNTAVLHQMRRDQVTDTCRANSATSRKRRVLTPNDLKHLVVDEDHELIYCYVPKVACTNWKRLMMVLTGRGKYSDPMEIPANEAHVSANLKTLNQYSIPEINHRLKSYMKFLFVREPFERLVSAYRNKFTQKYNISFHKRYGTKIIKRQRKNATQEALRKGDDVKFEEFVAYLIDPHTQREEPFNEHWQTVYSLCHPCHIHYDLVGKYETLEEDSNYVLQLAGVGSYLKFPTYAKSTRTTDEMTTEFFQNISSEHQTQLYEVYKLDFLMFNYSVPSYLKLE
# Chain of UniProt P11802 (P11802 whole entry, looked up): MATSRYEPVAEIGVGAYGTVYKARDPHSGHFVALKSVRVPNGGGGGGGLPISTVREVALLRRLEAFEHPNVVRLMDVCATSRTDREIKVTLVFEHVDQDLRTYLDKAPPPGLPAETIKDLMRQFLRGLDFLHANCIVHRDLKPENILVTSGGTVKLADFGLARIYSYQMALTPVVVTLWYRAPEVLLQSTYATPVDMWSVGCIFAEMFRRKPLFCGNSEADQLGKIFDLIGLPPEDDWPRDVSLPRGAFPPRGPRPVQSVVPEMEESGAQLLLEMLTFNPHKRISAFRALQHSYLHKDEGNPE
# Chain of UniProt Q13057 (Q13057 whole entry, looked up): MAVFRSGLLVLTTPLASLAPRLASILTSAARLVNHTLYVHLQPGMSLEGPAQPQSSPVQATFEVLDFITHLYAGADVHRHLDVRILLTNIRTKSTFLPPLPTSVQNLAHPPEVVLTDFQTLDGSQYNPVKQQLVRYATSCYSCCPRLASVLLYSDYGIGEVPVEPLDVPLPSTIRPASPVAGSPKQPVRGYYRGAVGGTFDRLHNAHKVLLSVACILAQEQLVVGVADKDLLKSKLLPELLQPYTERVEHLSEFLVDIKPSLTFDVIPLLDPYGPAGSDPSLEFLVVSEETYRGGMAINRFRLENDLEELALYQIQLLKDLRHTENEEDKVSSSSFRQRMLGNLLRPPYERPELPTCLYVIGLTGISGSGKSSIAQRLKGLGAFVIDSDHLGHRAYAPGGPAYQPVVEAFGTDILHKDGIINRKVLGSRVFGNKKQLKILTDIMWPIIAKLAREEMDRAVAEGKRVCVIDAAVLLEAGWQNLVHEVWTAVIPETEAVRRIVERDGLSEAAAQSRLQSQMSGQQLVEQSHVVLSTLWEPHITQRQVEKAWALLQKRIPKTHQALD
# Chain of UniProt Q8IUI8 (Q8IUI8 whole entry, looked up): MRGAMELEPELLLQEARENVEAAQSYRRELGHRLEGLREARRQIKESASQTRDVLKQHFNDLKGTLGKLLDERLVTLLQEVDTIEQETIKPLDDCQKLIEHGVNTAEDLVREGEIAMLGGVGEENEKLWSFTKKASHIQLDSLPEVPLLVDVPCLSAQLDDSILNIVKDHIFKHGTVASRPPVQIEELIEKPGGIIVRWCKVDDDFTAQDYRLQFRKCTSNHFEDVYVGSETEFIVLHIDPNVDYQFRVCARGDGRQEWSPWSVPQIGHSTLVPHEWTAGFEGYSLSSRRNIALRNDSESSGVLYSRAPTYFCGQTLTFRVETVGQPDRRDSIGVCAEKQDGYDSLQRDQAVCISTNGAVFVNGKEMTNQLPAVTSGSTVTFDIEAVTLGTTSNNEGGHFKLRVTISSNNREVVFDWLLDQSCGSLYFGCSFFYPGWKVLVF
# Chain of UniProt Q96JM3 (Q96JM3 whole entry, looked up): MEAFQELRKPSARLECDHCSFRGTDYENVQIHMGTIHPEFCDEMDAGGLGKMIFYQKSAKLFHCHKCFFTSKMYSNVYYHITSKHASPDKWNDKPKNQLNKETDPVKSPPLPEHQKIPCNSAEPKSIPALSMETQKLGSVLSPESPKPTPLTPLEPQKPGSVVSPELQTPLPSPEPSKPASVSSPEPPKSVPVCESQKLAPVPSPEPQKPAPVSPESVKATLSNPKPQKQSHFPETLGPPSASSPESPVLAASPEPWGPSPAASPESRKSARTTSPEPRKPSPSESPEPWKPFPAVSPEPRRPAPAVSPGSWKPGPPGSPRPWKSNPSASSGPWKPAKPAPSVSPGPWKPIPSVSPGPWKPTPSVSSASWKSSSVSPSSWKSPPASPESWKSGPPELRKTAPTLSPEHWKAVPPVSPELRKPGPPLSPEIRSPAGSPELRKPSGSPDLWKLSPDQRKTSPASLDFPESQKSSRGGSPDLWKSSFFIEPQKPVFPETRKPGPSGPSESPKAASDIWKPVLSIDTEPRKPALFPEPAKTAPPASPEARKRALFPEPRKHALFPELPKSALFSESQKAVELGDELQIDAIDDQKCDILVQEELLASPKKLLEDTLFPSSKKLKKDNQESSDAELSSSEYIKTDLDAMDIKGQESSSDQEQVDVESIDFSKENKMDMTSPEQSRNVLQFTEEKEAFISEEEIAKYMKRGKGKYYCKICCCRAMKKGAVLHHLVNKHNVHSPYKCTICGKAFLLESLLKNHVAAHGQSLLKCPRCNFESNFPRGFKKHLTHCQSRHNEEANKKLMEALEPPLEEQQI
# Chain of UniProt O75122 (O75122 whole entry, looked up): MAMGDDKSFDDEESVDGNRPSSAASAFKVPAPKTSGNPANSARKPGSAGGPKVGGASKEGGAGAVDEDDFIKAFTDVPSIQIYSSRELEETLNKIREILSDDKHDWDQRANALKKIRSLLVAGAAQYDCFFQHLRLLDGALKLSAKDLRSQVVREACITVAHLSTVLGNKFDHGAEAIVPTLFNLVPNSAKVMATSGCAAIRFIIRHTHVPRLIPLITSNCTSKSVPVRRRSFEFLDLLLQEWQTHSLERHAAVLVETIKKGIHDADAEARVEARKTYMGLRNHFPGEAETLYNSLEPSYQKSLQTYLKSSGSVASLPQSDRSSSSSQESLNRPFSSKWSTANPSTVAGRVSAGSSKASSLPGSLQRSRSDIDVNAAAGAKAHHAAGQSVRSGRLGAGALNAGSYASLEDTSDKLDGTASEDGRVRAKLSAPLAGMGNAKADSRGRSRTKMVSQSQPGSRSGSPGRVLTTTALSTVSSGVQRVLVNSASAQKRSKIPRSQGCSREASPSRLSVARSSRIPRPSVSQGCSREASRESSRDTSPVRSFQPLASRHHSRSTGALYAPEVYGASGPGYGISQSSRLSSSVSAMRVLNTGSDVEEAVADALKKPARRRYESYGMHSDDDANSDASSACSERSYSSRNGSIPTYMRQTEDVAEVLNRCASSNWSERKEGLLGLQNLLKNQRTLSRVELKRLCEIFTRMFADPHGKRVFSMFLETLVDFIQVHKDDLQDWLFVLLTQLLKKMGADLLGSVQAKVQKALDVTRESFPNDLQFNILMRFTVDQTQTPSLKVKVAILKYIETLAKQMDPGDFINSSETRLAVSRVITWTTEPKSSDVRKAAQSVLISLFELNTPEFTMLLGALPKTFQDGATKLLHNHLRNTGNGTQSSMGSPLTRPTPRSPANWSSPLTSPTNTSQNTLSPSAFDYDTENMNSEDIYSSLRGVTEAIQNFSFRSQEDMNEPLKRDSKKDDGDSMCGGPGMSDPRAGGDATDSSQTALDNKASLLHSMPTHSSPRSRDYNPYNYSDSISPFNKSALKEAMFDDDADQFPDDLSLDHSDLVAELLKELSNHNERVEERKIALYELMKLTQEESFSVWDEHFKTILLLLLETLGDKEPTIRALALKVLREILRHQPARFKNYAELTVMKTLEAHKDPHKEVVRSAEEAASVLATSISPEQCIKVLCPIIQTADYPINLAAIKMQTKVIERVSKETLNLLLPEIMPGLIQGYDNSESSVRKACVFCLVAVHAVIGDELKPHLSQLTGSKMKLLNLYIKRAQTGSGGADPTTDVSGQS
Target,log2 fold change [1],log2 fold change [2],log2 fold change [3],log2 fold change [4],log2 fold change (Nexturastat A),log2 fold change (vemurafenib),log2 fold change [5],log2 fold change [6],log2 fold change (givinostat),log2 fold change (barasertib),log2 fold change [7],log2 fold change (volasertib),log2 fold change [8],log2 fold change (epoxomicin),log2 fold change [9],log2 fold change [10],log2 fold change [11],log2 fold change (rosiglitazone),log2 fold change [12],log2 fold change [13]
CRLF3 (UniProt Q8IUI8),0.05,-0.015,0.03,-0.071,0.005,0.057,0.044,0.025,0.065,0.073,-0.085,-0.277,0.067,0,-0.069,-0.041,0.024,0.041,0.031,-0.268 (active)
CHAMP1 (UniProt Q96JM3),-0.003,-0.018,0.005,-0.012,0.011,-0.01,-0.011,-0.003,0.032,0.027,-0.035,-0.357 (active),0.181,0.016,-0.038,-0.095,0.014,0.063,0.038,-0.302
COASY isoform 2 (UniProt Q13057),-0.002,-0.058,0.057,0.029,0.021,0.054,0.209,-0.007,-0.04,0.029,-0.068,-0.266 (active),0.027,-0.013,0.061,-0.052,0.038,0.017,-0.08,-0.132
CLASP2 isoform 3 (UniProt O75122),-0.032,-0.01,0.013,0.012,-0.006,0.089,0.061,0.029,0.013,0.066,-0.175,-0.326 (active),0.054,0.034,-0.087,-0.024,0.051,0.038,0,-0.227 (active)
CHST11 (UniProt Q9NPF2),0.019,0.099,0.189,0.047,0.013,0.027,0.384 (active),0.089,-0.029,0.049,-0.215,-0.187,-0.078,0.011,0.043,-0.017,-0.045,-0.044,,0.022
CA1 (UniProt P00915),-0.028,-0.008,0.03,0.014,-0.051,0.048,0.016,-0.039,-0.021,0.008,0,-0.02,0.01,0.016,0.003,0.042,-0.002,0.045,-0.034,0.134
CDK4 (UniProt P11802),-0.077,-0.003,0.015,-0.005,0.166,-0.161,-0.128,-0.025,-0.009,-0.023,0.16,0.071,0.117,0.16,-0.018,,-0.085,0,0.146,
CSNK2A2 (UniProt P19784),-0.037,0.009,0.021,0.005,0.004,0,0.08,-0.035,0.03,0.003,-0.053,-0.122,0.028,0.029,0.01,-0.043,-0.006,0.066,-0.038,-0.244 (active)
